This is a sample that favours compounds with a hit; in the whole collection about 11% have one here.
PLK1 PBD block: blocks phosphopeptide binding to human PLK1 polo-box domain. AID 720504. P53350. 360,000 tested, 2.8% active. Plk1 PBD binding of FITC phosphopeptide, fluorescence polarization. Potency, µM, usual class: inhibitors; further: series mostly up to about 57 µM; nearly all actives have a fitted effect of over 65% in size
Target sequence (P53350 whole entry, looked up, the tested form may be a part): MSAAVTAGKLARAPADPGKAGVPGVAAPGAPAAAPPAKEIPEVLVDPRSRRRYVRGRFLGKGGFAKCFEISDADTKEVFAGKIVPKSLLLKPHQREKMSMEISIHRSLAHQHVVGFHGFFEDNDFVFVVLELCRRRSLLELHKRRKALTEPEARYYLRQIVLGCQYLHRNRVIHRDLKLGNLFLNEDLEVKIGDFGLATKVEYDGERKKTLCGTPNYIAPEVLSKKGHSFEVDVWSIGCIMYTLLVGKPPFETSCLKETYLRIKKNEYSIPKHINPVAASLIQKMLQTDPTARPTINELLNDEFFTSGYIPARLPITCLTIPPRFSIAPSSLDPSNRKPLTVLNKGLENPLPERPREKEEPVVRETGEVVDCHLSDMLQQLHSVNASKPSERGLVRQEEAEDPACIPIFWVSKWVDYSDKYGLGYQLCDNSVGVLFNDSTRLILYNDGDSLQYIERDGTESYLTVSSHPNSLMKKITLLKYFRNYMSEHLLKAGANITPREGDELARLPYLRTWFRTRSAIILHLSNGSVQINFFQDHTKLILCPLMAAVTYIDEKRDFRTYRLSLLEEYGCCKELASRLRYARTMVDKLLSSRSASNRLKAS
VDR inh: blocks the human vitamin D receptor. P11473. VDR-SRC2-3 peptide fluorescence polarization, 2 h. Potency, µM, most hits filed as inhibitors. 400,000 tested, 0.93% active
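After 23 nl compound addition and a short centrifugation, plates sat for 2 hours at ambient temperature; polarization of fluorescence then indicated loss of VDR binding to peptide SRC2-3.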
BAZ2B inh: BAZ2B (human) inhibition; Q9UIF8; AlphaScreen BAZ2B-H3K14Ac peptide displacement; Potency, µM (highest dose often 114 µM), most hits filed as inhibitors; 360,000 tested, 4.4% active; AID 504333; further: nearly all actives have a fitted effect of over 60% in size
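Compounds, titrated to a top concentration of 110 uM, were incubated 30 min at room temperature with preformed BAZ2B/acetyl-K14 H3 peptide complex (50 nM each). Proximity signal was measured by AlphaScreen after 20 min with beads.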
HP1b chromo inh: inhibitors of HP1-beta chromodomain binding to methylated histone tails; AlphaScreen HP1-beta / biotin-H3K9me3 peptide binding; 390,000 tested, 0.56% active; P83916; Potency, µM (titrated, usually from 114 µM), usual class: inhibitors; further: nearly all actives have a fitted effect of over 70% in size
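HP1-beta protein (50 nM final) preincubated 30 min at room temperature with biotinylated H3(1-18)K9me3 peptide (50 nM) in PBS pH 7.4, 0.01% Tween-20, then compound added for 30 min. AlphaScreen streptavidin donor/nickel chelate acceptor beads (10 ug/mL final), 30 min dark, luminescence read.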
JMJD2A Tudor: blocks the human JMJD2A Tudor domain; AlphaScreen JMJD2A-Tudor / H3K4me3 peptide binding; Potency, µM (top dose mostly 114 µM), most hits filed as inhibitors; 390,000 tested, 4.4% active; AID 504339; further: nearly all actives have a fitted effect of over 50% in size
G9a block: inhibitors of human histone lysine methyltransferase G9a. AID 504332. G9a H3K9 monomethylation, AlphaScreen, 2 h. Potency, µM (doses to about 102 µM), usual class: inhibitors. 350,000 tested, 8.8% active. Q96KQ7; further: nearly all actives have a fitted effect of over 75% in size
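Step 1: enzyme (final 20 nM) with compound, 15 min RT. Step 2: substrate peptide 500 nM and SAM 20 uM, 2 h RT. Step 3: anti-H3K9me1 antibody and AlphaScreen beads, 10 min, then plate read.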
Of the large screens only hits and unclear results are named; the others gave an inactive call. The call rests on the fitted dose curve; in most records, active means well fitted curve in the direction sought with a large enough effect; inconclusive means small, poorly fitted or top-dose-only effect, or another doubt; inactive means no such curve, though single readings can be large; an effect the other way counts as inactive or inconclusive.

O=C1CC(NCC2CCCO2)C(=O)N1c1ccc(F)cc1 (stereo not drawn)	G9a block 50µM
COc1ccc(Nc2nc(N)nc(N)c2S(=O)(=O)c2ccccc2)cc1	none (no result: PLK1 PBD block)
COc1ccc(-n2c(Cc3cccn3C)nnc2SCC(=O)Nc2ccccc2F)cc1	VDR inh inconclusive, BAZ2B inh inconclusive, JMJD2A Tudor inconclusive, G9a block 50.1µM
Cc1nc(C)c(-c2csc(Nc3ccc(O)cc3C)n2)s1	PLK1 PBD block 27µM
CC1CCN(c2ccc(NC(=O)c3ccc(Br)o3)cc2)CC1	none
O=C(NCc1n[nH]c(=S)n1-c1cccc(C(F)(F)F)c1)c1ccco1	JMJD2A Tudor 12.6µM, G9a block 12.6µM
O=C1Nc2ccccc2C1=Nc1ccc(Cl)cc1	VDR inh inconclusive
COc1ccc(NCC(=O)N/N=C/c2ccc3c(c2)OCCO3)cc1	BAZ2B inh inconclusive, JMJD2A Tudor inconclusive, G9a block inconclusive
COc1cc(NC(=O)c2ccc3nsnc3c2)cc(OC)c1OC	BAZ2B inh inconclusive, G9a block inconclusive
CCOC(=O)c1c(NC(=S)Nc2ccc(Cl)cc2)sc(C)c1C	G9a block inconclusive
COC(=O)c1ccccc1NC(=O)C(C)Oc1ccccc1 (stereo not drawn)	PLK1 PBD block 3µM, VDR inh inconclusive, JMJD2A Tudor inconclusive
Cc1cc(C(=O)NNc2ccc(Cl)cc2)no1	none (no result: G9a block)
CCOc1ccc2[nH]c(=O)c(C(c3nnnn3Cc3ccco3)N3CCN(C)CC3)cc2c1 (stereo not drawn)	none (no result: G9a block)
COc1ccc(Nc2ncc(C(=O)N3CCN(Cc4ccccc4)CC3)c3ccccc23)cc1	JMJD2A Tudor inconclusive
COCCNCC#CCOc1ccc(OC)cc1	BAZ2B inh 50µM, HP1b chromo inh inconclusive, JMJD2A Tudor 7.9µM, G9a block inconclusive
CC1(C)Cc2c(sc3nn[nH]c(=O)c23)CO1	PLK1 PBD block inconclusive, G9a block 32µM
C=CCSc1nc(C)c(CC(=C)C)c(=O)[nH]1	none
CCOc1ccc(/C=C2\SC(=S)NC2=O)cc1OC	BAZ2B inh inconclusive, G9a block 12.6µM
COc1ccc(CCC(=O)NCC(c2ccco2)N2CCc3ccccc32)cc1 (stereo not drawn)	BAZ2B inh inconclusive, HP1b chromo inh inconclusive, JMJD2A Tudor inconclusive, G9a block inconclusive
Cc1c(C(=O)N2CCCCC2)c(S(=O)(=O)N2CCc3ccccc32)c(C)n1C	none
O=C(C1CCN(S(=O)(=O)c2ccccc2)CC1)N1CCC1	none
COc1ccc(-n2nc([N+](=O)[O-])c(=NCc3cccnc3)n2O)cc1	none
CCCCCC(=O)Nc1cccc2ccccc12	none
O=C(Nc1ccncc1)c1ccc(Cl)c(S(=O)(=O)N2CCc3ccccc32)c1	BAZ2B inh 50.1µM, JMJD2A Tudor inconclusive, G9a block inconclusive
Cc1noc(C)c1COC(=O)CCCNC(=O)c1ccc(Cl)cc1	none
COc1cc(-c2c(C#N)c(N)nc3[nH]c(=S)[nH]c(=O)c23)ccc1O	G9a block 71µM
FC(F)(F)c1cc(CCN2CCNC[C@H]2Cc2cccc3ccccc23)cc(C(F)(F)F)c1	BAZ2B inh 50µM, JMJD2A Tudor inconclusive, G9a block inconclusive
O=C(Nc1ccccc1[N+](=O)[O-])c1cncc(Br)c1	PLK1 PBD block 29.9µM, JMJD2A Tudor inconclusive
NC(=O)C1CCN(C2=C(NS(=O)(=O)c3ccccc3)C(=O)c3ccccc3C2=O)CC1	BAZ2B inh 40µM, HP1b chromo inh inconclusive, JMJD2A Tudor inconclusive (no result: G9a block)
CC(=O)c1sc(Nc2cccc(C)c2)nc1C	BAZ2B inh 50µM
CCOc1cccc2cc(C(N)=O)c(=N)oc12	G9a block 31.6µM
CCc1ccc(-n2cccc2/C=C2/C(=N)N3C(=NC2=O)SN=C3S(C)(=O)=O)cc1	PLK1 PBD block 13.4µM, VDR inh inconclusive, BAZ2B inh 39.8µM, JMJD2A Tudor 56.2µM, G9a block 44.7µM
Cc1ccc2nc3c(cc(C(=O)NCc4ccco4)c(=N)n3C(C)C)c(=O)n2c1	none (no result: PLK1 PBD block)
CCOC(=O)c1ccc(NC(=O)N2CCN(c3ccccc3OC)CC2)cc1	JMJD2A Tudor 79.4µM
Cc1oc(-c2ccc(Cl)cc2)nc1CS(=O)CC(=O)NCc1ccccn1 (stereo not drawn)	none
CC(=O)c1ccc(N2CCN(C(=O)Cn3cnc(S(=O)(=O)N4CCCCC4)c3)CC2)cc1	PLK1 PBD block 27µM, JMJD2A Tudor inconclusive
Cc1ccccc1Nc1c(-c2ccc(N3CCOCC3)cc2)nc2cccc(C)n12	BAZ2B inh inconclusive, HP1b chromo inh inconclusive, JMJD2A Tudor 22µM, G9a block 14µM (no result: PLK1 PBD block)
Cc1ccc(N(CCC#N)C(=O)COC(=O)c2cc(C)no2)cc1	G9a block 22.4µM
Cc1ccc(C)c(N2CCN(C(=O)c3c4c(nc5ccccc35)C(=O)N(C3CCCCC3)C4)CC2)c1	none (no result: PLK1 PBD block)
COC(=O)c1c(NC(=O)Cc2cccs2)sc2c1CCC(C)C2 (stereo not drawn)	PLK1 PBD block 21µM, G9a block inconclusive
COc1cc2c(cc1NCc1ccccn1)oc1ccccc12	BAZ2B inh 45µM, HP1b chromo inh inconclusive, JMJD2A Tudor 45µM, G9a block inconclusive
CSc1ccc(/C=N\Nc2nncn2N)cc1	G9a block inconclusive
COc1ccc(O)c(C(=O)CC(=O)c2ccccc2)c1	BAZ2B inh inconclusive (no result: PLK1 PBD block, VDR inh, HP1b chromo inh, JMJD2A Tudor)
CC[C@H](C)[C@H](NC(N)=O)C(=O)Nc1ccc(OC)c(Cl)c1	none
O=c1[nH]c2ccccc2n2c(C(F)(F)F)nnc12	none
C/C(=N\N(c1ccccc1)c1ccccc1)c1ccc(O)cc1	BAZ2B inh 50µM, HP1b chromo inh inconclusive, JMJD2A Tudor 40µM, G9a block 79µM
CC(=O)N1CC=CC1(C)C(=O)O (stereo not drawn)	G9a block 50µM
CCn1c(O)c(N=NC2=NC(=O)CS2)c2ccccc21	BAZ2B inh 50µM, JMJD2A Tudor inconclusive
N/C(CS(=O)(=O)c1ccccn1)=N\OC(=O)c1ccccc1Cl	JMJD2A Tudor inconclusive, G9a block inconclusive
O=C(CSc1ncccn1)N/N=C/c1cccc(OC2CSC2)c1	BAZ2B inh inconclusive
COc1cc(SC)ccc1C(=O)N1CCN(Cc2ccccc2)CC1	none
CCCCNC1=CC(=O)C(=O)c2ccccc21	VDR inh inconclusive
C=CCSc1nc2sc3c(c2c(=O)[nH]1)CC(C)(CC)OC3 (stereo not drawn)	none

Screens (PubChem)
